# Measurements taken from PubChem BioAssay (Tox21).
# Results filed as inconclusive are left out. Activity calls are given as the source filed them. Calls come from the whole dose curve.
# Target: D(2) dopamine receptor (Homo sapiens) (UniProt P14416)
# Assay: Dopamine D2 receptor (DRD2) small molecule agonists, cell-based qHTS assay (AID 1963594); note: nearly all actives have a fitted effect of over 35% in size
# Settings: HEK293-DRD2 cAMP HTRF, agonist mode, 30 min; series mostly up to 92.4 µM; activation: at the top concentration
# Text: National Center for Advancing Translational Sciences [NCATS]
# Division of Preclinical Innovation [DPI]
# U.S. Environmental Protection Agency [EPA]
# National Institutes of Environmental Health Sciences [NIEHS]
# National Toxicology Program [NTP]
# U.S. Food and Drug Administration [FDA]
# DRD2 is the D2 subtype of the dopamine receptor, which is coupled to Gi subtype of G protein-coupled receptor. This G protein-coupled receptor inhibits adenylyl cyclase activity. The DRD2-HEK293 cell line stably expressing D2 dopamine receptor can be used for screening agonists and antagonists of interactions between D2 and its ligands. The Hek293-DRD2 cAMP assay is based on HTRF technology. It measures changes of cAMP accumulation in response to Gi coupled GPCR activation or inhibition.
# Tox21 Assay Protocol Summary:
# DRD2-Hek293 cells were dispensed at 600 cells/3uL/well in 1536-well white plates using a Multidrop Dispenser. After the assay plates were incubated at a 37 C/5% CO2 incubator for 24 h, 1 uL of Ro20-1724 at final concentration of 0.1 mM was transferred to the assay plate by a Flying Reagent Dispenser. Following Ro20-1724 addition, 23 nL of compound dissolved in DMSO, positive controls or DMSO only was added to the assay plates via Wako pintool station. The assay plates were incubated at room temperature for 10 min. Next, 1 uL of NKH477 at 200nM was added into the plates. After the assay plates were incubated at room temperature for an additional 30 min, 2.5 ul/well of cAMP-d2 and 2.5 ul/well of anti-cAMP-cryptate were added respectively into the assay plates using a Flying Reagent Dispenser. The plates were incubated at room temperature for 1 h. The fluorescence intensity in the plates was measured at 340 nm excitation and 665 & 620 nm emission by an Envision plate reader.
# % is set by controls: 0 for no effect and ±100 for the full control effect.
# Chain of D(2) dopamine receptor (Homo sapiens) (P14416 whole entry, looked up): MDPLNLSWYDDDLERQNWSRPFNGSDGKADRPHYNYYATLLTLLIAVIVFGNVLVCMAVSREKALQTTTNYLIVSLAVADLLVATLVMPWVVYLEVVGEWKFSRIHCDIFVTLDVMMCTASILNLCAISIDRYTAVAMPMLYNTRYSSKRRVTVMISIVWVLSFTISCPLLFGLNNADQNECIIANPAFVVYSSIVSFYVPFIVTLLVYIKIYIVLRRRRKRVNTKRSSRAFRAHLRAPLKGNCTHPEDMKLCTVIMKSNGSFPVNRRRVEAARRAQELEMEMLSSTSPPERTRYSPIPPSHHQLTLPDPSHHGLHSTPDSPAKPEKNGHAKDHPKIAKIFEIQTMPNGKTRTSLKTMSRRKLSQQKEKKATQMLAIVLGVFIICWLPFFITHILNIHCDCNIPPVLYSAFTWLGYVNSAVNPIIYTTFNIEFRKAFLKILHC
Compound,activation,Potency
CC(C)(C)NCC(O)COc1ccccc1OCC1CCCO1 (stereo not given),9.25% [at 42.5 µM] (inactive),–
CCCCN(CCO)CCO,-1.77% (inactive),–
CCOC(=O)[C@H](CCc1ccccc1)N[C@@H](C)C(=O)N1C(=O)N(C)C[C@H]1C(=O)O,3.2% [at 42.5 µM] (inactive),–
CCCCCCCCCCCCCC[P+](CCCC)(CCCC)CCCC,-14.7% (inactive),–
CC(C)(CC(=O)O)C(=O)O,-0.107% (inactive),–
NC(=O)Cc1cccc(C(=O)c2ccccc2)c1N,3.15% [at 42.5 µM] (inactive),–
OCCN1CCNCC1,–,inactive
C=C1CC/C=C(\C)CC[C@@H]2[C@@H]1CC2(C)C,-4.81% (inactive),–
N=C(N)c1ccccc1,-0.395% (inactive),–
CCOC(=O)c1c(C)n(C)c2ccc(O)cc12,-18.8% [at 42.5 µM] (inactive),–
Nc1cc(-c2ccncc2)c[nH]c1=O,–,inactive
CC(=O)Oc1ccccc1C(=O)Nc1ncc([N+](=O)[O-])s1,–,inactive
O=C(O)CCCCCC(=O)O,0.257% (inactive),–
CC(C)(O)C#CC(C)(C)O,1.31% (inactive),–
CC(C)(C)C(=O)OCOC(=O)C1N2C(=O)CC2S(=O)(=O)C1(C)C (stereo not given),-1.75% [at 42.5 µM] (inactive),–
O=C(O)c1cccc(C[C@@H]2COc3ccc(OCc4nc5cc(F)ccc5s4)cc3[C@@H]2O)c1,-9.69% (inactive),–
O=C(O)c1ccccc1[N+](=O)[O-],-1.5% (inactive),–
Cc1cc(C)cc(O)c1,–,inactive
O=C(O)CC(=O)O,1.09% (inactive),–
O=C(c1ccc(Cl)cc1)c1ccc(Cl)cc1,2.22% (inactive),–

Compound,activation,Potency
CC(=O)OC1CC(C)OC(C)O1 (stereo not given),–,inactive
OCc1ccccc1,-0.028% (inactive),–
C1CCC(SSC2CCCCC2)CC1,0.426% (inactive),–
CCCC(=O)OCc1ccccc1,-3.54% (inactive),–
c1coc(CNc2ncnc3nc[nH]c23)c1,-4.14% (inactive),–
CCCCc1ccc(Cl)cc1,2.46% (inactive),–
NS(=O)(=O)c1ccc(N2CCCCS2(=O)=O)cc1,-4.45% [at 42.5 µM] (inactive),–
CC(=O)O[C@H](CC(=O)[O-])C[N+](C)(C)C,2.45% (inactive),–
CC(C)OC(=O)C(O)(CC(=O)O)CC(=O)O,-2.73% (inactive),–
CC1(C)CO[C@@H](CC(=O)O)CN1,-1.74% [at 42.5 µM] (inactive),–
Cc1ccc(S(=O)(=O)NC(=O)NC2CCCCCCC2)cc1,-0.772% [at 42.5 µM] (inactive),–
c1cc(C(c2ccc(OCC3CO3)cc2)C(c2ccc(OCC3CO3)cc2)c2ccc(OCC3CO3)cc2)ccc1OCC1CO1 (stereo not given),–,inactive
COc1ccc(C)cc1,0.266% (inactive),–
CCO/C([O-])=N/c1c[n+](N2CCOCC2)no1,-11.2% [at 42.5 µM] (inactive),–
S=C(NC1CCCCC1)NC1CCCCC1,–,inactive
CO[C@@]1(NC(=O)C(C(=O)O)c2ccc(O)cc2)C(=O)N2C(C(=O)O)=C(CSc3nnnn3C)CO[C@@H]21 (stereo not given in full),17.8% [at 42.5 µM] (inactive),–
CC(C)CCCCCOC(=O)CCS,-0.79% (inactive),–
CCOc1ccc2c(c1)C(C)=CC(C)(C)N2,–,inactive
Cc1sccc1Br,8.1% [at 42.5 µM] (inactive),–
O=c1[nH]c2ccc(Cl)cc2o1,-12.7% (inactive),–
